The text below walks through data of PMC7862700, “An all-to-all approach to the identification of sequence-specific readers for epigenetic DNA modifications on cytosine”.

Holding throughout (test): DAPPL (digital affinity profiling via proximity ligation, sequencing); 10 mM Tris-HCl pH 7.5, 50 mM NaCl, 1 mM DTT, 4% glycerol, room temperature, 30 min; GST-TFs on glutathione beads, 16-mer random dsDNA library, 0.1% formaldehyde crosslink after washing; high values mean tight binding
One assay has as its target T1, FLI1 (Homo sapiens, UniProt Q01543 1-452).
T1 sequence: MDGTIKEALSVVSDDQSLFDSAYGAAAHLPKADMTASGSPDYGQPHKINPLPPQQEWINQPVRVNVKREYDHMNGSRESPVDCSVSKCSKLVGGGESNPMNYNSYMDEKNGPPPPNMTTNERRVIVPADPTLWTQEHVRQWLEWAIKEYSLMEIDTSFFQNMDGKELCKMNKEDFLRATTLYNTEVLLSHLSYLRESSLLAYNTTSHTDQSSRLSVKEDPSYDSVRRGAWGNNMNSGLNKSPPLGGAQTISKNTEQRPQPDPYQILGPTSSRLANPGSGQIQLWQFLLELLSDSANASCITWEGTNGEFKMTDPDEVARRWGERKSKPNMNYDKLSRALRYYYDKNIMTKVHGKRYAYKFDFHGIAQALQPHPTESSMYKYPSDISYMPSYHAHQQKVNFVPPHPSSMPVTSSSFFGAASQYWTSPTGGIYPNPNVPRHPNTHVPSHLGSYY
The following applies: protein: recombinant; tags: N-terminal GST; dsDNA, one strand shown. A digest of the protocol: (§1)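 The binding signal reported is, for every hexamer, its read frequency for a factor over its read frequency for the tag-only sample. Reads came from pools of yeast-expressed, GST-fused human transcription factors on glutathione beads, barcoded with DNA and mixed with that sample, which were incubated with 200 nmole of a random double-stranded 16-mer DNA library in Tris/NaCl/DTT/glycerol buffer at room temperature for 30 min. After washing, the pools were crosslinked with 0.1% formaldehyde, proximity-ligated with BsaI/T4 ligase for 1 h at 37 °C, PCR-amplified and sequenced on an Illumina NextSeq500.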

In the next assay the target is T2, ELK1 (Homo sapiens, UniProt P19419 1-428).
T2 sequence: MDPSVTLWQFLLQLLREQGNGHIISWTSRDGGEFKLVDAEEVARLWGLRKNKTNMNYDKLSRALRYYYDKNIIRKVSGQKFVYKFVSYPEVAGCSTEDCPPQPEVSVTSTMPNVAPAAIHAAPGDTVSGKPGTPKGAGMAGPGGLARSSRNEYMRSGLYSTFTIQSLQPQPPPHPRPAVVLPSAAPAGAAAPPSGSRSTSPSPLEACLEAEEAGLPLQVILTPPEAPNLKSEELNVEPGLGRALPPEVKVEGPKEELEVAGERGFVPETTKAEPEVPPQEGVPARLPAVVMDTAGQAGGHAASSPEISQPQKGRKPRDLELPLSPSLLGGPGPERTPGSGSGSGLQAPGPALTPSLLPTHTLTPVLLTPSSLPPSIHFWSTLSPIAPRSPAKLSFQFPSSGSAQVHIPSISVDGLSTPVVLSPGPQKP
To be noted: protein: recombinant; tags: N-terminal GST; dsDNA, one strand shown. The essentials:
as §1

Another assay deals with T3, GABPA (Homo sapiens, UniProt Q06546 1-454).
T3 sequence: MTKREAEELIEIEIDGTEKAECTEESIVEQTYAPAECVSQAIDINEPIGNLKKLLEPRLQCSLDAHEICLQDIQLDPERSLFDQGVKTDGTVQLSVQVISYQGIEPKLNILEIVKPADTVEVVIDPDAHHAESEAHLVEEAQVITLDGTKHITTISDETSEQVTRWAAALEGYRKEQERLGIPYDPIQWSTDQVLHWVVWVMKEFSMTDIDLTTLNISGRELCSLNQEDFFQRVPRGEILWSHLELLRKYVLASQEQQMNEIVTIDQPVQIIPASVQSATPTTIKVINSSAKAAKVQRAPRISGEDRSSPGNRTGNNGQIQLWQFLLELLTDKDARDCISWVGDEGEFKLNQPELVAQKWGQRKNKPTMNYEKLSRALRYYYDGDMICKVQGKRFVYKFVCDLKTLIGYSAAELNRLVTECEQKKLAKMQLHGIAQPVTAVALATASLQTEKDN
To be noted: protein: recombinant; tags: N-terminal GST; dsDNA, one strand shown. The essentials:
as §1

The target in a further assay is T4, ERG (Homo sapiens, UniProt P11308 1-479).
T4 sequence: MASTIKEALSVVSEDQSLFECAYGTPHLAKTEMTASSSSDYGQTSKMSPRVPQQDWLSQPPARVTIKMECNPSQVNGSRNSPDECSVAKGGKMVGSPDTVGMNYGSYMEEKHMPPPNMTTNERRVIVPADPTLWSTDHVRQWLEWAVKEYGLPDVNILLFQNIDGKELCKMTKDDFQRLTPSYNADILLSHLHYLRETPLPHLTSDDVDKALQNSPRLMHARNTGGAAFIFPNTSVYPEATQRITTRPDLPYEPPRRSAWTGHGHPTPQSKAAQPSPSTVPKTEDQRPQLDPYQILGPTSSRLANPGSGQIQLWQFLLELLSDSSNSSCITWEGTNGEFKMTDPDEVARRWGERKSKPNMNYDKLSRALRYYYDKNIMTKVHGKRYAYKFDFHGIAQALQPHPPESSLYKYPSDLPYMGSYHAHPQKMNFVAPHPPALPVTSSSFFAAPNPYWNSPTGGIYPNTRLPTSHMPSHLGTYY
The following applies: protein: recombinant; tags: N-terminal GST; dsDNA, one strand shown. A digest of the protocol:
as §1

The target in the next assay is ELF1 (Homo sapiens, UniProt P32519 1-619). The following applies: protein: recombinant; tags: N-terminal GST; dsDNA, one strand shown. The essentials:
as §1

The target in the next assay is T5, EHF (Homo sapiens, UniProt Q9NZC4 1-300).
T5 sequence: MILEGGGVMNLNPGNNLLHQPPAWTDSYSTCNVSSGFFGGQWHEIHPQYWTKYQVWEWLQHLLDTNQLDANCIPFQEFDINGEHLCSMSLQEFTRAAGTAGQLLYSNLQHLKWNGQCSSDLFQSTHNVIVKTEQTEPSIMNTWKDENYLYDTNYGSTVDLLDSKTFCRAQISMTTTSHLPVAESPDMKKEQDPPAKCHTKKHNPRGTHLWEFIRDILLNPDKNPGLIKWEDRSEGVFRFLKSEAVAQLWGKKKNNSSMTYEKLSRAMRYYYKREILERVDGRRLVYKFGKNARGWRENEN
To be noted: protein: recombinant; tags: N-terminal GST; dsDNA, one strand shown. The essentials: as §1

The next assay concerns the target SPI1 (Homo sapiens, UniProt P17947 1-270). The following applies: protein: recombinant; tags: N-terminal GST; dsDNA, one strand shown. A digest of the protocol:
as §1

A further assay addresses SPIB (Homo sapiens, UniProt Q01892 1-262). The following applies: protein: recombinant; tags: N-terminal GST; dsDNA, one strand shown. A digest of the protocol:
as §1

A further assay deals with T6, ELK3 (Homo sapiens, UniProt P41970 1-407).
T6 sequence: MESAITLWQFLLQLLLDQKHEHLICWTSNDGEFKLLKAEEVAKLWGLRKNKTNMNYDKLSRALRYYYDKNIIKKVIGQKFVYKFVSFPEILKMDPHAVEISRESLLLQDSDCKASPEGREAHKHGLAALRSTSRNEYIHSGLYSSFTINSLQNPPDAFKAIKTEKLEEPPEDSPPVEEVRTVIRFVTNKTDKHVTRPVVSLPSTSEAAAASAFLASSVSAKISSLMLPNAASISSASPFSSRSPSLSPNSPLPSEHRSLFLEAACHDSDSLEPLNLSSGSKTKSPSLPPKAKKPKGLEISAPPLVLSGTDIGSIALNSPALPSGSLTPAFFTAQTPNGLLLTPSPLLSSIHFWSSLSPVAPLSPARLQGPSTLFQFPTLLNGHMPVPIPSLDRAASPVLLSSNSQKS
The following applies: protein: recombinant; tags: N-terminal GST; dsDNA, one strand shown. The essentials:
as §1

In another assay the target is T7, FEV (Homo sapiens, UniProt Q99581 1-238).
T7 sequence: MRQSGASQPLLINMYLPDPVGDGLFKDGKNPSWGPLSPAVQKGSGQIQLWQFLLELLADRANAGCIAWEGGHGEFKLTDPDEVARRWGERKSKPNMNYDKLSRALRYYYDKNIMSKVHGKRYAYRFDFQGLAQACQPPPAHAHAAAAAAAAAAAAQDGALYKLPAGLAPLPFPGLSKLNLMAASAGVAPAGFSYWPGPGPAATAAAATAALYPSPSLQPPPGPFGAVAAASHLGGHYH
The following applies: protein: recombinant; tags: N-terminal GST; dsDNA, one strand shown. A digest of the protocol: as §1

The next assay addresses ETV5 (Homo sapiens, UniProt P41161 1-510). To be noted: protein: recombinant; tags: N-terminal GST; dsDNA, one strand shown. The essentials:
as §1

The next assay concerns the target HSF1 (Homo sapiens, UniProt Q00613 1-529). The following applies: protein: recombinant; tags: N-terminal GST; chain copies: 3; dsDNA, one strand shown. A digest of the protocol: as §1
In a further assay the target is T8, SPIC (Homo sapiens, UniProt Q8N5J4 1-248).
T8 sequence: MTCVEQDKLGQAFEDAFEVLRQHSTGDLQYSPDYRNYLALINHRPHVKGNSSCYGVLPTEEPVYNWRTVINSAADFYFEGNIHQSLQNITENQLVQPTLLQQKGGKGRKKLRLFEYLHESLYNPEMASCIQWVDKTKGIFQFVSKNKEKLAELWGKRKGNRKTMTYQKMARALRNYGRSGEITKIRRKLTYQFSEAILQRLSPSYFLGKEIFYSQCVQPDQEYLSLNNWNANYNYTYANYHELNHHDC
The following applies: protein: recombinant; tags: N-terminal GST; dsDNA, one strand shown. The essentials: as §1

The next assay concerns the target ELF4 (Homo sapiens, UniProt Q99607 1-663). To be noted: protein: recombinant; tags: N-terminal GST; dsDNA, one strand shown. A digest of the protocol:
as §1

Another assay has as its target T9, ELK4 (Homo sapiens, UniProt P28324-2 1-405).
T9 sequence: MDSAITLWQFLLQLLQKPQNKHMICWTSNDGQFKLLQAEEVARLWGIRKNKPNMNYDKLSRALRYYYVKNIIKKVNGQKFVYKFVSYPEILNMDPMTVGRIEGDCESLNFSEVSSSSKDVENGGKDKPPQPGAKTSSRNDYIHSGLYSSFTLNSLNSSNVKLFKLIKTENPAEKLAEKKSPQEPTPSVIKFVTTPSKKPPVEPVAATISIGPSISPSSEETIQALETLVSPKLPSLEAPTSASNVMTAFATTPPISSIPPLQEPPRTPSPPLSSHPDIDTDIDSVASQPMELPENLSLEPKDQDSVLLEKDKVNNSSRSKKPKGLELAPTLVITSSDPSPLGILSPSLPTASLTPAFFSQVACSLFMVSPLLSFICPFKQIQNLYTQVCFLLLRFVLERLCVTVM
The following applies: protein: recombinant; tags: N-terminal GST; dsDNA, one strand shown. A digest of the protocol:
as §1

The target in the next assay is T10, ELF3 (Homo sapiens, UniProt P78545 1-371).
T10 sequence: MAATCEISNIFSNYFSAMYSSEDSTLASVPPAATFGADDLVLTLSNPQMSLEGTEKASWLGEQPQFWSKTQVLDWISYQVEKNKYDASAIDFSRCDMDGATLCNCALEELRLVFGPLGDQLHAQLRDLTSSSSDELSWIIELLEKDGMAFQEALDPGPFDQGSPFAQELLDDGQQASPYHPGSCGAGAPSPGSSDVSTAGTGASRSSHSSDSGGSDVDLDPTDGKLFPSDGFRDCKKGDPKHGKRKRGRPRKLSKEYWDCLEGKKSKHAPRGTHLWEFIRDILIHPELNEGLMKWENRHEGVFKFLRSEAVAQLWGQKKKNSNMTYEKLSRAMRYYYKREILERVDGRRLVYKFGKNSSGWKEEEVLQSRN
To be noted: protein: recombinant; tags: N-terminal GST; dsDNA, one strand shown. The essentials:
as §1

The target of the next assay is CRX (Homo sapiens, UniProt O43186 1-299). The following applies: protein: recombinant; tags: N-terminal GST; dsDNA, one strand shown. The essentials: as §1
CRX, sequence (O43186 whole entry): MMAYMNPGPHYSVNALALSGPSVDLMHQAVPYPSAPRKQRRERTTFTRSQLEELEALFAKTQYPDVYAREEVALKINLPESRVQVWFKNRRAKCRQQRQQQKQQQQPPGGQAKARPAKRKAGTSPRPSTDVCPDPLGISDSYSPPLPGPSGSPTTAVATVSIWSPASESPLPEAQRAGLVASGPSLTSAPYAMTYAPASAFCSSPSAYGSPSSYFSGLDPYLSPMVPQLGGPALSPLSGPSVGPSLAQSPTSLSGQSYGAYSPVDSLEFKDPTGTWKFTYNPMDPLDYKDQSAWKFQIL
For another assay, the target named is ETV1 (Homo sapiens, UniProt P50549 1-477). The following applies: protein: recombinant; tags: N-terminal GST; dsDNA, one strand shown. The essentials: as §1
ETV1, sequence (P50549 whole entry): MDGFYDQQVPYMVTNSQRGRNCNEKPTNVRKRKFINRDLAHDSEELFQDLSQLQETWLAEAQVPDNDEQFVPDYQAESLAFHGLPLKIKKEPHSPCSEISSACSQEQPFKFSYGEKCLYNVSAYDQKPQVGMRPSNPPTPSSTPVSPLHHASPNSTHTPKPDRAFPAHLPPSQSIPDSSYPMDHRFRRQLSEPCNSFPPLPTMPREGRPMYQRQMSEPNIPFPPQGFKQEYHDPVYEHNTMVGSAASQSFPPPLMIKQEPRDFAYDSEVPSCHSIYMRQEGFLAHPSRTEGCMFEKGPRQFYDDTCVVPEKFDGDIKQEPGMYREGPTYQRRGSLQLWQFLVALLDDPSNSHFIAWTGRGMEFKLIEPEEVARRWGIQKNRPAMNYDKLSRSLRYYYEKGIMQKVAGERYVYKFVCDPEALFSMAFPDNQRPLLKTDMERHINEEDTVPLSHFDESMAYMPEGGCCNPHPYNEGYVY

HSF1, sequence (Q00613 whole entry): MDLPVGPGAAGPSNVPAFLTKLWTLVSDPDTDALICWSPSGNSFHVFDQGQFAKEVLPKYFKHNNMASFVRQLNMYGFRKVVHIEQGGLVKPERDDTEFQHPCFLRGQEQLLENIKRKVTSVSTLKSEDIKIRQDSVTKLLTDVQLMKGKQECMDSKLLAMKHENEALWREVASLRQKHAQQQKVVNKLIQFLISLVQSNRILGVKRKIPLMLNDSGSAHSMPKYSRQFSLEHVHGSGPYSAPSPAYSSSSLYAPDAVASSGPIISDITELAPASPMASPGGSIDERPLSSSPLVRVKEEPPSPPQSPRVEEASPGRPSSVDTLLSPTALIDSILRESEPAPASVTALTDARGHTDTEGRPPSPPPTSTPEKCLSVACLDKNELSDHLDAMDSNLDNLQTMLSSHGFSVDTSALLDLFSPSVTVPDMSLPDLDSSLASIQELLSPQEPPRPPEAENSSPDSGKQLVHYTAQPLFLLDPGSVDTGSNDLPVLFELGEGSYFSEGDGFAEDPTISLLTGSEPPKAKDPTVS
ELF1, sequence (P32519 whole entry): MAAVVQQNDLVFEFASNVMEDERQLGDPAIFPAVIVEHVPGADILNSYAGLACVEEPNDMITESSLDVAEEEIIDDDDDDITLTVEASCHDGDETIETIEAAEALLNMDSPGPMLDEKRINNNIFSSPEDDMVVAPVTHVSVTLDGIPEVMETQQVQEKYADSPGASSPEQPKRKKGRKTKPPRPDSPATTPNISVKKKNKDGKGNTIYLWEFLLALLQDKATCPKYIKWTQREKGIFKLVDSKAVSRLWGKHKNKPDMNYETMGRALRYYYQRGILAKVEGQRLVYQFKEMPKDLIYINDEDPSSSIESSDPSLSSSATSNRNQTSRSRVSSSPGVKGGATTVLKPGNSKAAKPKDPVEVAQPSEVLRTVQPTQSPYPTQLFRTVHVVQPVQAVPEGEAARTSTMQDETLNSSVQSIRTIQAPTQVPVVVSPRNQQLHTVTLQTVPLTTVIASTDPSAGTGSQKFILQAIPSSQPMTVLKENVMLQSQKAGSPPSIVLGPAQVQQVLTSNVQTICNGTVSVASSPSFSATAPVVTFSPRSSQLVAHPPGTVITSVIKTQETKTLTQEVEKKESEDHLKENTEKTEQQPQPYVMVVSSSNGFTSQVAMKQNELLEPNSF
SPIB, sequence (Q01892 whole entry): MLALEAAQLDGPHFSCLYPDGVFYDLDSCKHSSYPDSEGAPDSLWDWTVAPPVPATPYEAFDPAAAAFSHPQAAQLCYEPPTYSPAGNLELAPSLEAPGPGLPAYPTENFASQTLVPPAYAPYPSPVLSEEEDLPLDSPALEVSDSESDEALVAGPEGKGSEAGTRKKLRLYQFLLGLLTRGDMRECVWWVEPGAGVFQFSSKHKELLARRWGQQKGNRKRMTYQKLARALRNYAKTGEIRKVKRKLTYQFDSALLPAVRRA
ELF4, sequence (Q99607 whole entry): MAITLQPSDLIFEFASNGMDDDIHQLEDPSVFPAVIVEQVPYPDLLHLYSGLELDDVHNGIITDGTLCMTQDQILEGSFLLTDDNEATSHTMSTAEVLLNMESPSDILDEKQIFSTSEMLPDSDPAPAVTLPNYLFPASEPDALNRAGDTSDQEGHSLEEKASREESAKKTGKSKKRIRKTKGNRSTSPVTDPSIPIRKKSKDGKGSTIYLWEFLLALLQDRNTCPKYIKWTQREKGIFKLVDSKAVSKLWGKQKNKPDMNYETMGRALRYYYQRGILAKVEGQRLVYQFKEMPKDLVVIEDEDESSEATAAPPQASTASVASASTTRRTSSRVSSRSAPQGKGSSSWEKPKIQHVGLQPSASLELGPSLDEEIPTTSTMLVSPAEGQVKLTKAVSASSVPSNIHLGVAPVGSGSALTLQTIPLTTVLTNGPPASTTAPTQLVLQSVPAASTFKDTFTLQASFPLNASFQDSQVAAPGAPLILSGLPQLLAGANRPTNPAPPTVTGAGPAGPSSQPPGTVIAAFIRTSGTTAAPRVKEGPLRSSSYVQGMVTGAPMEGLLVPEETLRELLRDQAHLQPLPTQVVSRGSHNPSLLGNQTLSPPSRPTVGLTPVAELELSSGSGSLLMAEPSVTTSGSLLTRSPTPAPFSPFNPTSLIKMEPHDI
ETV5, sequence (P41161 whole entry): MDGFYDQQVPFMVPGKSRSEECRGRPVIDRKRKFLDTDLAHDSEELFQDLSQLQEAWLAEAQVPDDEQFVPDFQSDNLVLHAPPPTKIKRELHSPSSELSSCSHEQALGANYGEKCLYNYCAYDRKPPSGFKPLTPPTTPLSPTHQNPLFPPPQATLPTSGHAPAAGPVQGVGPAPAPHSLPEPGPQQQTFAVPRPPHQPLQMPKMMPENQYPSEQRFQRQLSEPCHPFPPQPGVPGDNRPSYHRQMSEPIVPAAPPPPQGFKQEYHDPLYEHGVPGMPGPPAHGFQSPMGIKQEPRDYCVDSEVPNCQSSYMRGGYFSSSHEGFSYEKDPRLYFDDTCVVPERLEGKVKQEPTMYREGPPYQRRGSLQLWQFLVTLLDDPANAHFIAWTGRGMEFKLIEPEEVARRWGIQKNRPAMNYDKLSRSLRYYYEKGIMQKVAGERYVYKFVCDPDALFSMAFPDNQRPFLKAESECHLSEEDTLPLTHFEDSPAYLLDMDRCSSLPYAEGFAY

On to CTATCG, for which the binding signal with FLI1 is 1.13 fold enrichment (6-mer frequency, TF over GST control); with ELK1, 1.14 fold enrichment (6-mer frequency, TF over GST control); with GABPA, 1.05 fold enrichment (6-mer frequency, TF over GST control); with ERG, 1.09 fold enrichment (6-mer frequency, TF over GST control); in the assay with ELF1, 1.11 fold enrichment (6-mer frequency, TF over GST control); with EHF it was 1.07 fold enrichment (6-mer frequency, TF over GST control). The binding signal in the assay with SPI1 is 1.13 fold enrichment (6-mer frequency, TF over GST control); in the assay with SPIB, 1.11 fold enrichment (6-mer frequency, TF over GST control); in the assay with ELK3, 1.08 fold enrichment (6-mer frequency, TF over GST control); with FEV it was 1.01 fold enrichment (6-mer frequency, TF over GST control); with ETV5, 1.06 fold enrichment (6-mer frequency, TF over GST control); with HSF1, 1.17 fold enrichment (6-mer frequency, TF over GST control). The binding signal with SPIC was 1.04 fold enrichment (6-mer frequency, TF over GST control); in the assay with ELF4, 1.15 fold enrichment (6-mer frequency, TF over GST control); in the assay with ELK4, 1.09 fold enrichment (6-mer frequency, TF over GST control); with ELF3, 1.22 fold enrichment (6-mer frequency, TF over GST control); with CRX, 1.08 fold enrichment (6-mer frequency, TF over GST control); with ETV1, 1.13 fold enrichment (6-mer frequency, TF over GST control).
